Bioassay records (PubChem BioAssay)
A selection: hits, their analogues and other compounds. The true share with any hit is near 2.9%.
D3 antag = antagonists of human D3 dopamine receptor. max response, negative = inhibition, %. 2.5% of 360,000 active. AID 652054. D3R cells, DiscoveRx beta-arrestin luminescence, antagonist mode; hits give low values; in the data active means max response below about -50%; inconclusive means no clear call, values can overlap the other calls
Target sequence (P35462 whole entry, looked up): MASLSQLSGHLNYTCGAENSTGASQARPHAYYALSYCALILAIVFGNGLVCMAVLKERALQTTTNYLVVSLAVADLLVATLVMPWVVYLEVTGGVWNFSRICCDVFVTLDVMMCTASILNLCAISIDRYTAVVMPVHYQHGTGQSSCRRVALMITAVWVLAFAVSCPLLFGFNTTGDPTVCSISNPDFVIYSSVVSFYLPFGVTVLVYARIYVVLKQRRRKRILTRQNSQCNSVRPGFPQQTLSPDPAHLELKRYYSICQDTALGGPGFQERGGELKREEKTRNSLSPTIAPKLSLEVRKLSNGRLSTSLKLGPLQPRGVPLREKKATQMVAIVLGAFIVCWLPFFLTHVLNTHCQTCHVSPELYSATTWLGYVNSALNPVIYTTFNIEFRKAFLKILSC
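Cells expressing the human receptor were seeded at 1500 cells/well, incubated overnight at 37 degrees C in 5% CO2, then exposed to library compounds with dopamine controls for 90 minutes at 37 degrees C before luminescent detection.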
a7 integrin act = integrin-mediated muscular dystrophy alleviation activation | 0.064% of 350,000 active | alpha7betagal myoblasts, beta-gal FDG fluorescence, 48 h | Potency, µM (titrated, usually from 38.3 µM), actives largely listed as activators; active means well fitted activation curve with a large enough effect; inconclusive means small, poorly fitted or top-dose-only effect; inactive means no such curve, though single readings can be large or run the other way; further: nearly all actives have a fitted effect of over 60% in size
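alpha7betagal+/- myoblasts (passage 13, 250/well) treated 48 h at 37C with compounds at 1:260 dilution of DMSO stock. Lysed, then beta-galactosidase activity read as FDG fluorescence (ex 480/em 540) after 30 min, with pre-read for autofluorescence.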
DRD3 agonist = agonists of human D3 dopamine receptor; max activation, %; 0.58% of 410,000 active; P35462; D3R DiscoveRx beta-arrestin cells, luminescence, 90 min; in the data active means max activation above about 30%
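Agonist-mode cell screen: cells plated at 1500/well and incubated overnight at 37 °C, then exposed to library compounds for 90 min at 37 °C. Detection reagent was added for 30–60 min at room temperature, and luminescence was read.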
Numbers stand for hits; i = inactive; ? = inconclusive; nt = no result given.

SMILES	D3 antag	a7 integrin act	DRD3 agonist
COc1cccc(-c2cc(CC3(O)CCN(CCCc4ccccc4)CC3)on2)c1	-96	i	i
CCOC(=O)C1CCN(C(c2ccc(C)cc2)c2c(O)cc(C)n(CCOC)c2=O)CC1 (stereo unspecified)	nt	nt	i
CCN1CCC[C@H]1CNCCCn1cnc2c(SC)ncnc21	i	i	i
Cc1noc2c1C(c1ccc(N(C)C)cc1)C1=C(CC(C)(C)CC1=O)N2 (stereo unspecified)	-78.2	i	i
O=C1c2cccc3cc([N+](=O)[O-])cc(c23)C(=O)N1/N=C/c1ccc(O)cc1O	i	i	i
N#Cc1c(-c2cccs2)nc(SCC(=O)c2cccs2)[nH]c1=O	i	i	i
COc1cc(/C=C2\SC(=Nc3ccccc3)N(CCc3c[nH]c4ccccc34)C2=O)ccc1OC(C)C(=O)O (stereo unspecified)	i	i	i
Cc1cc(C)n(CC(=O)N/N=C/c2ccc(C)o2)n1	i	i	i
O=C(CN(C(=O)Cn1nnc(-c2cccs2)n1)c1ccc2c(c1)OCCO2)NC1CCCCC1	?	i	i
O=C(Nc1ccc2nc3n(c(=O)c2c1)CCCCC3)c1c(F)ccc([N+](=O)[O-])c1F	-59.2	i	i
Cc1ccc(NC(=S)NNC(=S)Nc2ccc(C)cc2)cc1	i	i	i
CCOC(=O)c1cnc(Nc2ccccc2)nc1C(F)(F)F	i	i	i
O=C(c1cccc(S(=O)(=O)N2CCOCC2)c1)N1CCN(S(=O)(=O)c2cccc([N+](=O)[O-])c2)CC1	i	i	i
C/C(=N/NC(=O)c1ccc(C(C)(C)C)cc1)c1ccccn1	-114.5	i	i
O=C(CN1CCCN(Cc2cccc(F)c2)S1(=O)=O)Nc1ccc2c(c1)OCCO2	nt	nt	i
COc1ccc(OC)c(CNc2nc3ccc(C)cc3n3nnnc23)c1	nt	nt	i
COc1cccc(/C=C/C(=O)c2c(O)cc(C)oc2=O)c1O	-74	i	i
Cc1ccc(NC(=O)c2cccc(C(F)(F)F)c2)cc1NC(=O)c1[nH]cnc1C(N)=O	i	i	30.7
CC1=C(C(=O)N(C(C)C)C(C)C)CC(CC(=O)NC2CCCCC2)C(=O)N1CCC1=CCCCC1 (stereo unspecified)	i	nt	i
COc1ccc(-c2cc(=O)c3cc(C)ccc3[nH]2)cc1	i	i	i
Oc1c(CN2CCCCC2)cc(COCc2ccccc2)c2cccnc12	-125.3	i	i
COc1nc(Cl)cn(-c2ccc(Cl)cc2)c1=O	i	i	i
COc1ccc2nc(-c3ccccc3)cc(OC)c2c1	i	i	32.6
CC(C)CCC(C(=O)O)C(C)CC(=O)NC1CCCCC1 (stereo unspecified)	i	i	i
Cc1ccc(NC(=O)C2CCCN(c3cnccn3)C2)c(C)c1 (stereo unspecified)	i	i	i
SMILES	D3 antag	a7 integrin act	DRD3 agonist
CC(C)N1CCN(S(=O)(=O)c2ccccc2)CC1	i	?	i
CC1CC(C)(C)N(C(=O)CN2CCN(C)CC2)c2ccccc21 (stereo unspecified)	?	i	i
Oc1ccc(Oc2ccc3c(C(F)(F)F)cc(C(F)(F)F)nc3n2)cc1	i	i	44
CC(NC(=O)[C@H](C)NC(=O)N1CCn2c1nc1ccccc12)c1ccccc1 (stereo partly specified)	i	i	i
COc1ccc(OCCOCCN2CCOCC2)cc1	?	i	i
CC1CCN(CC(=O)N2CCc3ccccc32)CC1	-58	i	i
Cn1c(CNC(=O)c2ccccc2F)nnc1SCc1ccc(Cl)cc1	i	i	i
CCc1ccc(Oc2ncnc(N)c2[N+](=O)[O-])cc1	i	i	i
CC1(Oc2ccccc2-c2ccno2)CCN(Cc2csc3ccccc23)C1 (stereo unspecified)	-78	nt	i
Clc1ccc(OCCCCN2CCc3ccccc3C2)cc1	-114	i	i
Cc1cccc2sc(NNC(=O)c3cc(-c4cccs4)nc4ccccc34)nc12	i	i	46.1
CCOc1ccc2[nH]c(=O)c(CN(Cc3cccs3)Cc3nnnn3C(C)(C)CC)cc2c1	i	i	31.4
CCN(C(=O)COC(=O)c1c(C)noc1C)C1CCS(=O)(=O)C1 (stereo unspecified)	i	i	i
Cn1c(C(=O)NCCN2CCOCC2)cc2c(=O)n(C)c3ccccc3c21	i	i	i
COc1cccc(N2CCN(C3CC(=O)N(c4ccc(Cl)c(Cl)c4)C3=O)CC2)c1 (stereo unspecified)	i	i	i
Cc1nc(SCC(=O)N2CCCc3ccccc32)c2oc3ccccc3c2n1	i	i	34
COc1cc(-c2c(C#N)c(=O)[nH]c3c2c(C)nn3-c2ccccc2)ccc1O	?	i	i
CCCCC[C@H]1CN(CCCC)C(=O)[C@@H]1CC(=O)NCc1ccccc1	i	i	33.6
CC(=O)Nc1ccc(SCC(=O)N(C)C2CCS(=O)(=O)C2)cc1 (stereo unspecified)	-59.2	i	i
COc1ccc(CCN(C(=O)c2snc(C(N)=O)c2N)C(C(=O)NCC2CCCO2)c2ccc(F)cc2)cc1OC (stereo unspecified)	i	i	36
CC1CC(C)(C)CC2(C1)NC(=O)N(CC(=O)N1CCN(S(=O)(=O)c3cccc(F)c3)CC1)C2=O (stereo unspecified)	i	?	i
CCOc1ccc(-n2c(C)nc3cc(C(=O)NCc4ccc5c(c4)OCO5)ccc32)cc1	i	i	i
CC(C)c1ccc(NC(=O)CCNS(=O)(=O)c2cccc3nonc23)cc1	i	i	i
CCCc1ccc(S(=O)(=O)Nc2ccc(C)c(NS(C)(=O)=O)c2)cc1	i	i	i
Cc1scc(CN2CCN(c3ccc(F)cc3)CC2)c1C	nt	nt	i
SMILES	D3 antag	a7 integrin act	DRD3 agonist
COC(=O)c1cc(Br)ccc1NC(=O)Nc1ccccc1	i	i	i
Cc1ccccc1NC(=O)CCN1CCCC1	i	i	i
O=C(CCn1c(=O)[nH]c2ccccc2c1=O)N1CC=C(c2ccccc2)CC1	i	i	i
COc1ccc(OC)c(-c2cc(C(=O)Nc3c(C)nn(Cc4ccccc4C)c3C)no2)c1	i	i	33
Cc1cc(C)nc(N2CCC(C(=O)NCc3cccs3)CC2)n1	i	i	i
OCc1ccc(O)c2ncccc12	i	i	i
Cc1ccccc1Nc1ncnc2[nH]ncc12	i	i	i
Oc1cc2ccccc2cc1-c1n[nH]c(=S)o1	-50.0	i	i
CCN1C(=O)c2ccccc2S(=O)c2ccc(C(=O)N3CCN(C(=O)c4ccco4)CC3)cc21 (stereo unspecified)	i	i	i
CCOC(=O)[C@]12CCC=C1N(Cc1ccco1)C(=O)[C@H](CC(=O)N1CCC(c3ccccc3)CC1)C2	i	nt	i
CC1CCN(C(=O)c2[nH]cnc2C(=O)Nc2cccc(Cl)c2)CC1	i	i	i
Cc1ccc(COc2ccc(Br)cc2/C=N/O)cc1	-94	i	i
CCCCCCC1CC(/C(C)=N\NC(N)=O)OC1=O (stereo unspecified)	i	i	i
c1ccc(CN2c3ccccc3-c3nc4ccccc4n3C2c2ccccn2)cc1 (stereo unspecified)	i	i	i
CCN(CC)S(=O)(=O)c1ccc(NC(=O)CC(NC(C)=O)c2ccccc2)cc1 (stereo unspecified)	-77.7	i	i
COC(=O)c1sccc1NC(=O)NC1CCCCC1	-51	i	i
Cc1ccc(Cl)cc1N1CCN(C(=O)c2cc(S(=O)(=O)N3CCCCC3)cn2C)CC1	nt	nt	i
O=C(O)c1ccc(Nc2nc3ccc(Cl)cc3[nH]2)cc1	-54	i	i
O=S(=O)(c1cccs1)N1CCN(CC(O)COC2CCCc3ccccc32)CC1 (stereo unspecified)	?	i	i
Cc1ccc(S(=O)(=O)N2CCN(C(=O)CSc3nnnn3C)CC2)c(C)c1	i	i	i
O=C(C1CCN(CCCc2ccccc2)CC1)N(CCc1ccccc1)Cc1ccccc1	?	i	i
